This is a sample that favours compounds with a hit; in the whole collection about 2.3% have one here.
Tau FP inhib: inhibitors of human tau fibril formation | P10636 | K18 P301L tau heparin fibrillization, Alexa594 FP, 6 h | Potency, µM (series often up to 57.7 µM), for inactives: at the top dose activity, negative = inhibition, most hits filed as inhibitors | 280,000 compounds, 0.39% hits; further: potency means the concentration at half of the fitted maximal effect; nearly all actives have a fitted effect of over 55% in size
Target sequence (P10636 561-689 P618L limits assumed): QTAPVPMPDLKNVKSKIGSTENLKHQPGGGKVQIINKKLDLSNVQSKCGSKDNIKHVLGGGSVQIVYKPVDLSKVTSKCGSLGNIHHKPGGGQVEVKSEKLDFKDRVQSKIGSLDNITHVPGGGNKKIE
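Steps: dispense K18 P301L tau (15 uM plus 0.24 uM Alexa 594 tracer, final) in pH 7 sodium acetate; add compound; add heparin (20 uM final); incubate 6 hr, 37 C; add ThT (30 uM final); after 1 hr ambient, read FP.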
Tau fluor counter: counter-screen for tau fibril formation inhibitors | tau K18 P301L Alexa594 fluorescence, heparin fibrillization | AID 1463 | Potency, µM (titrated, usually from 57.7 µM), for the others: top-dose activity change, negative = decrease | 280,000 compounds, 0.93% hits; further: potency means the concentration at half of the fitted maximal effect; nearly all actives have a fitted effect of over 55% in size
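Human tau K18 P301L (15 uM unlabeled, 0.24 uM Alexa 594-labeled) in 100 mM sodium acetate pH 7 with 20 uM heparin, 6 hr at 37 C. ThT 30 uM added, 1 hr ambient; Alexa 594 FP and total fluorescence read at 555/632 nm.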
USP1 inh: blocks the human USP1/UAF1 deubiquitinase complex. O94782. 390,000 compounds, 0.23% hits. recombinant USP1/UAF1, Ub-Rhodamine cleavage fluorescence. Potency, µM (titrated, usually from 57.1 µM), without a hit: at the top dose activity change, negative = inhibition, usual class: inhibitors; further: potency means the concentration at half of the fitted maximal effect; nearly all actives have a fitted effect of over 60% in size
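High-throughput fluorogenic screen: 1nM USP1/UAF1 complex, Ub-Rho substrate 150nM final, 50mM HEPES pH 7.8 with 0.5mM EDTA, 0.1 mg/ml BSA, 1mM TCEP and 0.01% Tween-20.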
Tau ThT inhib: inhibitors of human tau fibril formation, thioflavin T binding | Potency, µM (highest dose often 57.4 µM), inactives show at the highest dose activity, negative = inhibition, most hits filed as inhibitors | recombinant tau K18 P301L (four-repeat tau fragment), heparin-induced fibrillization, ThT fluorescence | 270,000 compounds, 2.1% hits; further: potency means the concentration at half of the fitted maximal effect; nearly all actives have a fitted effect of over 55% in size
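K18 P301L tau (15 uM + 0.24 uM Alexa 594-tagged), heparin 20 uM, NaOAc pH 7, 6 h 37 C; ThT 30 uM, 1 h RT, ex 450/em 510 nm.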
Coupling enz: coupling enzyme interference in Giardia aldolase counter-screen. coupling enzyme system counterscreen, AmpLite Red fluorescence. activity change, negative = inhibition, % at 58.2 µM, hits read low. 290,000 compounds, 0.67% hits; in the data active means activity change below about -30%
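Counterscreen of the coupled detection system alone, without aldolase: glyceraldehyde-3-phosphate coupling enzymes plus AmpLite Red readout. Compounds at 57.5 uM final, 10 min RT preincubation, 20 min RT reaction, fluorescence 525/598 nm.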
Starred values were filed as active, the others as inactive; ? = inconclusive; . = not tested or not shown; [ ] = dose if it differs, or a comment. Unless noted, the call rests on the fitted dose curve; in most records, active means well fitted curve in the direction sought with a large enough effect; inconclusive means small, poorly fitted or top-dose-only effect, or another doubt; inactive means no such curve, though single readings can be large; an effect the other way counts as inactive or inconclusive. On the % scale 0 is the no-effect control and ±100 the full control effect.

SMILES | Tau FP inhib | Tau fluor counter | USP1 inh | Tau ThT inhib | Coupling enz
CCCCn1c(/N=C/c2c[nH]c3ccccc23)nc2ccccc21 | ? | 22.4µM*[quencher] | -21.6% | -3.9% | .
CNC(=O)c1c(NC(=O)CCS(=O)(=O)c2ccc(C)cc2)sc(C)c1C | . | . | -12.0% | . | .
CCCC(=O)N1CCN(c2ccc([N+](=O)[O-])c(NC(C)c3ccccc3)c2)CC1 (centres undefined) | 6.9% | -19.1% | -18.6% | 14.1µM* | -7.0
Cc1[nH]c2ccccc2c1SCCNC(=O)c1ccccc1F | 7.6% | 25.1µM*[quencher] | 0.7% | ? | .
O=C1CCCc2c1cc(C(=O)NC1CCSC1=O)c(=O)n2-c1ccccc1 (centres undefined) | -12.2% | -7.4% | -13.2% | -2.6% | -37.8*
O=C1OC(/C=C/c2ccccc2)=NC/1=C/C=C/c1ccccc1 | -13.2% | -3.5% | -4.3% | 15.8µM* | 3.8
CC1(C)CC(Nc2ccc(Nc3ccccc3)cc2)CC(C)(C)N1 | ? | 28.2µM*[quencher] | -13.3% | ? | -12.3
N#Cc1cccc(N=Cc2c(O)ccc3ccccc23)c1 | -17.9% | -12.3% | -17.0% | ? | -38.1*
Cc1ccc2cc(CN(Cc3ccc4c(c3)OCO4)Cc3nnnn3Cc3ccco3)c(=O)[nH]c2c1 | 8.7% | -15.9% | -11.9% | -13.0% | 0.4
Cc1cccc(NC(=O)CSc2nnc(-c3ccco3)c(-c3ccco3)n2)c1 | ? | ? | ? | 14.1µM* | -4.6
Oc1ccccc1/C=N/c1c(-c2ccco2)nc2ccccn12 | ? | 22.4µM*[quencher] | -8.7% | 22.4µM* | -29.9
Cc1cccc(N2C(=O)c3cccc4c(N)ccc(c34)C2=O)c1 | . | . | 28.2µM* | . | -0.5
COc1ccc(C(=O)Nc2ccc(Nc3ccccc3)cc2)cc1[N+](=O)[O-] | . | . | -9.4% | . | -1.4
COc1ccc(C(=O)c2sc3nc4c(c(C(F)(F)F)c3c2N)CN(C(C)=O)CC4)cc1OC | 3.9% | -10.1% | 39.8µM* | 14.1µM* | .
O=C(O)c1ccc(N/N=C/C(Br)=C/c2ccccc2)cc1 | 7.5% | ? | -2.1% | 14.1µM* | 6.8
Fc1ccc(F)c(C2=NNC(=Nc3ccccc3F)SC2)c1 | -7.4% | -16.3% | ? | -6.9% | 0.8
CCN(CC)CCNC(=O)c1ccc2c(c1NCCO)C(=O)c1ccccc1C2=O | 0.1% | ? | -16.7% | 15.8µM* | -31.3*
Nc1ccc(N2CCCCCC2)cc1 | 14.1µM* | ? | . | 7.08µM* | -35.5*
CCCCNC(=S)NCc1ccc2[nH]c(C)cc2c1 | 12.9% | ? | -18.5% | -11.2% | -4.6
CCCN1C(=O)COc2ccc(C(=O)c3ccccc3C(=O)O)cc21 | 3.6% | 2.8% | -23.8% | 1.7% | 5.2
Cc1cccc(NC(=O)c2nc[nH]c2C(=O)Nc2ccccc2F)c1 | . | . | -30.7% | . | .
COc1ccc(NC(=O)N(C)C[C@H]2Oc3ccc(NC(=O)CCN4CCOCC4)cc3C(=O)N([C@@H](C)CO)C[C@H]2C)cc1 | . | . | 5.01µM* | . | .
Cc1ccc(NS(=O)(=O)c2ccc(OCC(=O)Nc3cccc([N+](=O)[O-])c3)c(C)c2)cc1 | -7.1% | 14.1µM*[quencher] | -19.3% | -3.8% | 0.9
Oc1ccc(/C=N/n2c(-c3ccco3)csc2=Nc2cccnc2)c(O)c1 | -2.0% | ? | -24.6% | ? | -2.1
Oc1ccc(/C=N/N=C(c2ccccc2)c2ccccc2)c(O)c1O | ? | 12.6µM*[quencher] | -11.9% | 8.91µM* | -17.1
SMILES | Tau FP inhib | Tau fluor counter | USP1 inh | Tau ThT inhib | Coupling enz
C/C(=N/NC(=O)c1cc2ccccc2cc1O)C1C(=O)c2ccccc2C1=O | -1.1% | 14.1µM*[quencher] | ? | 2.51µM* | 4.8
O=C(NCc1ccco1)c1sc(=S)n2c1[nH]c(=O)c1ccccc12 | -2.1% | -9.5% | -24.5% | -16.2% | 1.5
COc1ccc(NC(=O)CSc2nc(-c3ccc(F)cc3)[nH]c2-c2ccc(C)cc2)cc1OC | -15.1% | 3.55µM*[quencher] | -10.4% | ? | .
COc1ccccc1Nc1c2c(nc3ccc(NC(=O)c4ccc(OC)c(OC)c4)cc13)CCCC2 | -16.8% | ? | -24.6% | 25.1µM* | .
Cc1cccc(-n2c(C)cc(C=C3C(=O)c4ccccc4C3=O)c2C)c1 | -2.2% | -29.2% | ? | ? | -14.1
COc1ccc(-n2ncc3c(NC4CCCC4)ncnc32)cc1 | -4.1% | -9.5% | -29.4% | -11.2% | .
COc1ncnc2sc(-c3ccccc3)cc12 | -8.0% | -0.5% | -18.3% | -6.8% | -0.7
O=C(Nc1ccc(N2CCN(C(=O)c3ccc(Cl)cc3)CC2)cc1)c1cc2ccccc2o1 | 6.2% | ? | -3.6% | ? | 0.4
CC(C)N1CCc2c(sc(NC(=S)NC(=O)c3ccccc3)c2C#N)C1 | 10.3% | ? | -5.2% | ? | -38.8*
CCCNC(=O)c1ccc(-n2c(-c3ccccc3)cc3c2CCC(C)C3)cc1 (centres undefined) | 12.6µM* | ? | -13.0% | -7.4% | .
Cc1ccc2[nH]c3c(=O)n(CC(=O)N(C)Cc4ccccc4)ncc3c2c1 | 1.6% | -7.7% | 1.5% | -8.5% | .
CCOC(=O)c1cnn(-c2cccc(Cl)c2)c1C1CCN(C(=O)OC(C)(C)C)CC1 | 9.2% | -12.7% | -33.5% | -16.9% | .
COc1ccccc1N1CCN(Cc2nnc(-c3ccccc3C)o2)CC1 | -3.4% | -15.0% | -14.5% | -10.8% | .
Cn1cc(Br)c(C(=O)Nc2ncc(Br)s2)n1 | 3.2% | -8.6% | -19.3% | 0.0% | 1.4
Cc1ccc(S(=O)(=O)/N=C2/NC(=O)/C(=C/c3ccccc3)S2)cc1 | 16.2% | 10.9% | -18.0% | -5.9% | 17.3
O=C1c2ccccc2-c2onc3c(Oc4ccccc4)cc(O)c1c23 | -6.9% | ? | . | 17.8µM* | -1.5
Cc1c(Cl)cccc1NS(=O)(=O)c1ccc2c(c1)C1C=CCC1C(c1ccc(C(=O)O)cc1)N2 (centres undefined) | ? | ? | ? | 25.1µM* | -0.3
COc1ccc(NC(=S)Nc2ccc(OCc3ccccc3)cc2)cc1OC | 18.1% | 25.1µM*[quencher] | -5.4% | ? | -6.7
COc1ccc(/C=N/Nc2nc3ccccc3s2)cc1O | 9.0% | 12.6µM*[quencher] | -2.9% | 12.6µM* | -0.2
CCc1ccc(NC(=O)Cc2csc(COc3cccc(C)c3)n2)cc1 | 1.2% | -14.0% | -25.2% | -9.0% | .
Cn1c(N/N=C/c2cccs2)cc(=O)n(C)c1=O | -3.2% | -9.9% | -8.7% | ? | -26.5
COc1ccccc1N1C(=O)c2ccccc2NC1c1ccncc1 (centres undefined) | 7.3% | 4.3% | -16.6% | 2.7% | 2.1
CC(Sc1nnc(NC2CCCCC2)s1)C(=O)Nc1ccc2c(c1)C(=O)c1ccccc1C2=O (centres undefined) | 14.3% | 15.8µM*[quencher] | -18.5% | ? | -7.3
O=C(Nc1ccccc1Cl)NN1CCCCCC1 | . | . | 2.6% | . | .
COc1ccc([C@]23Cc4cc(C#N)ccc4C(O2)C2=C(CC4(CCCCC4)OC2=O)O3)cc1 | . | . | . | . | 0.3
